CYP2C9 activ = activators of human CYP2C9; P11712; recombinant CYP2C9, luciferin-H conversion, luminescence; hits give high values; factor 1 = untreated enzyme, 0 = blocked; activation factor at 5 µM; 1.4% of 96,000 active; AID 1024;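 active = activation factor of 2 or more for CYP2C9 at a 5 µM dose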
CYP2C9 inhib = blocks human cytochrome P450 2C9; AID 777; CYP2C9 Supersomes, luciferin-H conversion, luminescence; inhibition, % at 5 µM; 20% of 96,000 active;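 active = blocking of liver enzyme CYP2C9 beyond about 50% at 5 µM, limit read from the data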
CYP2C19 inhib = inhibitors of human CYP2C19; 21% of 96,000 active; inhibition, % at 5 µM; CYP2C19 Supersomes, luciferin-H EGE luminescence, 30 min; P33261;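 active = CYP2C19 inhibition above a set limit at 5 µM in the primary screen, cut at about 50% in these data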
Target sequence (P33261 whole entry, looked up): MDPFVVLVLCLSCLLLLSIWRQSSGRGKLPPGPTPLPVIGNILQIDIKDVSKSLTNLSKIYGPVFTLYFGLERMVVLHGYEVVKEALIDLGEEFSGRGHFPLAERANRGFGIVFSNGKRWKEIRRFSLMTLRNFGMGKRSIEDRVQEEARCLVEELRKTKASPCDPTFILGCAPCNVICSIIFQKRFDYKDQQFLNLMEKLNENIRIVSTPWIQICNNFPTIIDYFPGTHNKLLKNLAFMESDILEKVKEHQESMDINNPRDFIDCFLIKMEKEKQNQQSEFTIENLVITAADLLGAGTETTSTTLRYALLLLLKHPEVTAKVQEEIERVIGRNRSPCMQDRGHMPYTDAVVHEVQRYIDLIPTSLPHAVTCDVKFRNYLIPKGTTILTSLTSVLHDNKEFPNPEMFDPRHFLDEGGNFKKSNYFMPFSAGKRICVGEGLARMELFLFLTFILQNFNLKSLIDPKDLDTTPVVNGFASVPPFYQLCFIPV
sEH act = soluble epoxide hydrolase (human) activation. 0.04% of 91,000 active. purified human sEH enzymatic activity, activator screen. activation, % at 2 µM; in the data active = activation above about 37%
CYP2C19 activ = increases human CYP2C19 enzyme activity. P33261. 96,000 tested, under 10 active. AID 1025. recombinant CYP2C19, luciferin-H EGE luminescence; hits give high values; 0 = fully inhibited enzyme, 1 = untreated enzyme. activation factor at 5 µM;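 active = activation factor of at least 2 at 5 µM in the primary screen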
sEH inhibitor = soluble epoxide hydrolase (human) inhibition; P34913; inhibition, % at 2 µM; AID 707; recombinant human sEH enzymatic activity assay; 0.34% of 91,000 active; in the data active = inhibition above about 80%
Hits are given with their value; 0 = inactive; - = no result shown. A selection: hits, their analogues and other compounds. The true share with any hit is near 27%.

SMILES	CYP2C9 activ	CYP2C9 inhib	CYP2C19 inhib	sEH act	CYP2C19 activ	sEH inhibitor
Cc1nc2ccc(S(=O)(=O)NC(C(=O)Nc3nc4ccc(Cl)cc4s3)C(C)C)cc2s1 (stereo unspecified)	0	92	84	0	0	0
COc1ccc(OC)c(NC(=O)CSc2nnc(C3CCCCC3)n2-c2ccccc2)c1	-	-	-	0	-	0
CN(C)c1ccc(/C=N/N=C2/NC(=O)/C(=C/c3ccc([N+](=O)[O-])cc3)S2)cc1	0	0	0	0	0	0
Cc1cc2ccccc2nc1SCC(=O)N1c2ccccc2CC1C (stereo unspecified)	0	0	0	0	0	0
COc1ccc(N2CC(O)=C(c3n(C)c4ccccc4[n+]3C)C2=N)cc1	0	0	0	0	0	0
CN(c1cccc(NC(=O)CN(c2ccc(C34CC5CC(CC(C5)C3)C4)cc2)S(C)(=O)=O)c1)S(C)(=O)=O	0	54	0	0	0	0
O=C(CCN1C(=O)C2C3C=CC(C3)C2C1=O)NC1CCCc2ccccc21 (stereo unspecified)	0	0	0	0	0	0
COc1cccc(C2=NOC(C(=O)N3CCc4ccccc4C3)C2)c1 (stereo unspecified)	-	-	-	0	-	0
CCOC(=O)C1=C(C)NC2=C(C(=O)CC(C)(C)C2)C1c1ccc2c(c1)CCCN2C (stereo unspecified)	0	0	0	0	0	0
COC(=O)c1cc(NC(=O)C2CC=CCC2C(=O)O)cc(C(=O)OC)c1 (stereo unspecified)	0	0	0	0	0	0
Cc1ncsc1CCSc1nc2ccccc2c(=O)n1C	0	68	77	0	0	0
CC1CCCN(c2nc3c(c(=O)n(C)c(=O)n3C)n2CCSc2nc3ccccc3o2)C1 (stereo unspecified)	0	51	0	0	0	0
Cn1cnnc1SCC(=O)c1ccc2c(c1)OCCO2	0	0	0	0	0	0
COc1ccc(N(CC(=O)O)S(=O)(=O)c2ccc(OC)c(OC)c2)cc1	0	0	0	0	0	0
CC(C)(C)c1ccc(-c2cc(C(=O)NNC(=O)Nc3ccccc3)c3ccccc3n2)cc1	0	82	0	0	0	0
O=C(OC1CCN(c2ncc(C(F)(F)F)cc2Cl)CC1)c1ccc(Cl)cc1	0	0	0	0	0	0
Cc1ccc(C(=O)/C=C/c2ccc(Br)cc2)o1	0	0	0	0	0	0
CCn1c(SCC(=O)N2CCc3ccccc32)nnc1-c1ccncc1	0	0	63	0	0	0
COCCCn1c(SCc2cc(=O)[nH]c3ccccc23)nnc1-c1ccco1	0	0	0	0	0	0
Cc1ccccc1N(C(=O)c1cccs1)c1nc2ccccc2s1	0	87.7	0	0	0	0
CCCCCNc1nc(-c2ccccc2)cs1	0	64	76	0	0	0
Cc1nc2cncc(Br)c2n1C	0	0	0	0	0	0
CCOC(=O)N1CCC(NC(=O)c2cc3c(-c4ccc(OC)c(OC)c4)nn(C)c3s2)CC1	0	0	0	-	0	-
Cn1c(CN2CCOCC2)nnc1SCC(=O)NC1CCCCC1	-	-	-	0	-	0
Cn1nc(-c2ccc(C(=O)Nc3cccc(Cl)c3)cc2)c2ccccc2c1=O	0	0	51	0	0	0
SMILES	CYP2C9 activ	CYP2C9 inhib	CYP2C19 inhib	sEH act	CYP2C19 activ	sEH inhibitor
O=C1c2ccccc2CN1CCNS(=O)(=O)c1ccc(Cl)cc1	0	0	0	0	0	0
CCCCc1ccc(/C=C2\C(=O)c3ccccc3C(O)=C2C(=O)OCC)cc1	0	90	67	0	0	0
CC(=O)C1=C(C)OC(N)=C(C#N)C1c1cc2cc(C)c(C)cc2nc1Cl (stereo unspecified)	0	0	87	0	0	0
COc1ccc(CCNC(=O)COc2nsnc2N2CCOCC2)cc1OC	0	0	0	0	0	0
C=CCNC(=S)NNC(=O)c1cccn(Cc2ccc(Cl)c(Cl)c2)c1=O	0	0	0	0	0	0
CCN(CC(=O)Nc1ccc2c(c1)CCC2)Cc1nc2ccccc2c(=O)[nH]1	0	89	92	0	0	0
COC(=O)C1=C(C)NC(=O)/C1=C\c1cc(C)n(-c2ccccc2C)c1C	0	0	0	0	0	0
OCC#CCSc1nnc(-c2ccccc2Br)o1	0	0	0	0	0	0
COc1ccc(NC(=O)c2cc(-c3cccnc3)nc3c(C)c(C)ccc23)c(OC)c1	0	86	80	0	0	0
Cc1cc(C(F)(F)F)nc(NCc2cccnc2)n1	-	-	-	0	-	0
CC(/C=N\Nc1nnc2c(n1)[nH]c1c(C)cccc12)=C\c1ccco1	0	0	0	0	0	0
COc1ccc2cc(S(=O)(=O)N3CCOCC3)ccc2c1	0	0	79	0	0	0
CCOc1ccc(C2NC(=O)c3ccccc3O2)cc1 (stereo unspecified)	0	0	0	-	0	-
CC(C)(C)C(=O)c1no[n+]([O-])c1/C(=N/O)C(C)(C)C	0	0	59.4	0	0	0
COc1ccc(C2C(C#N)=C(N)Oc3n[nH]c(C)c32)cc1Cn1cc([N+](=O)[O-])cn1 (stereo unspecified)	0	67	0	0	0	0
COCCCn1c(SCC(=O)Nc2sc3c(c2C#N)CCCC3)nnc1-c1ccncc1	-	-	-	0	-	0
CCOC(=O)N1CCN(S(=O)(=O)/C=C/c2ccccc2)CC1	0	0	85	0	0	0
COc1ccc2cc(C(c3nnnn3C(C)(C)C)N3CCc4ccccc4C3)c(=O)[nH]c2c1 (stereo unspecified)	0	94.0	65.0	-	0	-
CN(CC(=O)OCC(=O)NC(=O)c1cccn1C)S(=O)(=O)c1ccc(Cl)cc1	0	0	0	0	0	0
CCOC(=O)N1CCN(C(=O)c2ccc3c(=O)n(CCc4ccccc4)c(=O)[nH]c3c2)CC1	0	0	0	0	0	0
Cn1nc(C(=O)NCc2cccnc2)c2ccccc2c1=O	0	59.6	77.6	0	0	0
COc1ccccc1N1CCN(C(=O)c2ccncc2)CC1	0	86.3	100.4	0	0	0
CC(C)C1O/C(=N/C(=O)Nc2ccc(Cl)c(Cl)c2)NC1=O (stereo unspecified)	0	0	0	0	0	0
CCCC(=O)Nc1ccccc1NC(=O)CN(C)S(=O)(=O)c1ccccc1	0	58.4	0	0	0	0
CC(CO)Nc1nc(SCc2ccccc2)nc2sc3c(c12)CCC3 (stereo unspecified)	0	56	0	0	0	0
SMILES	CYP2C9 activ	CYP2C9 inhib	CYP2C19 inhib	sEH act	CYP2C19 activ	sEH inhibitor
Nc1nc(SCC(=O)C23CC4CC(CC(C4)C2)C3)n[nH]1	0	53	0	0	0	0
Cc1onc(-c2ccccc2)c1C(=O)OCC(=O)Nc1ccc2c(c1)OCO2	0	52	54	0	0	0
O=C(C1CCCN1S(=O)(=O)c1ccc(Cl)c(Cl)c1)N1CCCCC1 (stereo unspecified)	2.6	0	0	0	0	0
CCCCN(CCCC)C(=S)N/N=C/c1c(C)[nH]n(-c2ccccc2)c1=O	0	0	0	0	0	0
CC(=O)Oc1ccc(C(=O)Nn2cnnc2)cc1	-	-	-	0	-	0
N#Cc1ccccc1Sc1ccccc1C(=O)OCC(=O)N1CCN(C(=O)c2ccco2)CC1	0	77	0	-	0	-
COc1ccc(S(=O)(=O)NCCSC(C)(C)C)cc1Cl	2.9	0	0	0	0	0
